Laboratory results published in PubChem BioAssay (NCATS).
Records with an inconclusive call do not appear. A number with no mark means an inactive call. Calls follow the shape of the dose curve; as a rule, active = well fitted inhibition curve with a large enough effect; inconclusive = small, poorly fitted or top-dose-only effect; inactive = flat fitted curve, though single readings scatter.
% is scaled to controls: 0 for no effect and ±100 for the full control effect.

Each compound was assayed against Ubiquitin carboxyl-terminal hydrolase 1 (Homo sapiens) (UniProt O94782) (assay: Inhibitors of USP1/UAF1: Pilot qHTS (AID 504865;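 also: rhodamine fluorescence freed from ubiquitin-rhodamine substrate followed over time; top concentration of the series differs between compounds; nearly all actives have a fitted effect of over 35% in size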)). Details: purified USP1/UAF1, Ub-rhodamine cleavage fluorescence; series mostly up to 114 µM; activity change, negative = inhibition: at the top concentration.
Chain of Ubiquitin carboxyl-terminal hydrolase 1 (Homo sapiens) (O94782 whole entry, looked up): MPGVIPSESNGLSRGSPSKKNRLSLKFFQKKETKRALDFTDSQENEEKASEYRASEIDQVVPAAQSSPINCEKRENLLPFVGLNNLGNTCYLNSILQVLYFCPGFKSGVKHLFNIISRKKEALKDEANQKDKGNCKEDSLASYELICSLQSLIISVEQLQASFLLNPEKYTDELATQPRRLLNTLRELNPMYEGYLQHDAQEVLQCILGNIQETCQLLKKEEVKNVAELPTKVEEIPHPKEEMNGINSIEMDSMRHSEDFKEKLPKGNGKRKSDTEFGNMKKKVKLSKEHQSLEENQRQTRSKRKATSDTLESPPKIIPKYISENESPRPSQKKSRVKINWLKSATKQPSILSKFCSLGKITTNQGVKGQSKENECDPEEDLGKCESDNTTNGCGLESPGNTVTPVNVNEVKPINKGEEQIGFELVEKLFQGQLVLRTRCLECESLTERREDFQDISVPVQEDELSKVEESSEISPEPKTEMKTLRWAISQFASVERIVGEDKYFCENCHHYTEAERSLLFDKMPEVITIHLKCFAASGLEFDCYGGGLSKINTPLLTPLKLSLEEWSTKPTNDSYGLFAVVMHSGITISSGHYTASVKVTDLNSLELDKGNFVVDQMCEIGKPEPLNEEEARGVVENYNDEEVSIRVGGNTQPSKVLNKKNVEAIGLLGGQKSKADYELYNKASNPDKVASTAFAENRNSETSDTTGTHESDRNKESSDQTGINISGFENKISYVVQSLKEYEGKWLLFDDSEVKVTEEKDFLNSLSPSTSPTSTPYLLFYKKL
In short: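 Enzyme-free wells gave the negative control, while test wells held 1nM USP1/UAF1 preincubated with compound for 15 min at room temperature. Ub-Rho at 150nM final started the reaction, and fluorescence at 480/540 nm was recorded kinetically.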
`Cc1cccn2c(=O)c(-c3nnn[nH]3)cnc12` was tested, and the “activity change, negative = inhibition” value was -6.1%.
For `O=C1[C@H]2CCCC[C@H]2C(=O)N1CCCCN1CCN(c2nsc3ccccc23)CC1`, the “activity change, negative = inhibition” value was -12.2%.
`CCN(CC)CCNC(=O)COc1ccc(Cl)cc1` was tested, and the “activity change, negative = inhibition” value was -2.13%.
In the case of `CC(C)(C(=O)c1cccnc1)c1cccnc1`, the “activity change, negative = inhibition” value is reported as -6.55% [at 54.9 µM].
`Cc1ccc(C(=O)C(C)CN2CCCCC2)cc1` (stereo unspecified) was tested, and the “activity change, negative = inhibition” value was -2.53%.
`O=C(CCN1CCC(c2ccccc2)C1)c1ccc2c(c1)OCCO2` (stereo unspecified) was tested, and the “activity change, negative = inhibition” value was -10.7%.
For `CCOC(=O)OC(C)OC1=C(C(=O)Nc2ccccn2)N(C)S(=O)(=O)c2ccccc21` (stereo unspecified), the “activity change, negative = inhibition” value was 5.97%.
For `Cc1c(F)c(N2CCNC(C)C2)cc2c1c(=O)c(C(=O)O)cn2C1CC1` (stereo unspecified), the “activity change, negative = inhibition” value was -7.99%.
In the case of `CCN(CCCc1ccccc1)CCCc1ccccc1`, the “activity change, negative = inhibition” value is reported as 10.5% [at 54.9 µM].
In the case of `CN1CCC[C@@H]1c1cccnc1`, the “activity change, negative = inhibition” value is reported as -0.742%.
In the case of `COc1ccc(OC)c(C(O)CNC(=O)CN)c1` (stereo unspecified), the “activity change, negative = inhibition” value is reported as -13.7%.
